Measured values: PubChem BioAssay (NCATS)
Records with an inconclusive call do not appear. A number with no mark means an inactive call. The source made the active and inactive calls. The call rests on the fitted dose curve; in most records, active means well fitted inhibition curve with a large enough effect; inconclusive means small, poorly fitted or top-dose-only effect; inactive means no such curve, though single readings can be large or run the other way.

Test: qHTS Screen of the MIPE 4.0 Collection Against Ewings Sarcoma (RDES) (AID 1259252); further: nearly all actives have a fitted effect of over 35% in size;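 on viability (percent of control): 100% = DMSO-treated cells and 0% = medium-only wells without cells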
Conditions: RD-ES Ewing sarcoma viability, CellTiter-Glo, 48 h; series mostly up to 45.8 µM; viability (percent of control): at the top concentration
Excerpt: There is a large unmet medical need for treatments for Ewing sarcoma, a pediatric sarcoma. We sought to identify compounds that inhibited Ewing sarcoma cells in vitro with the goal to then test promising drugs in two drug combinations in vitro to look for synergistic drug combinations. Promising combinations would then proceed to additional validation, including in vivo testing.
Using the NCATS developed oncology compound library called the Mechanism of Interrogation Plate (MIPE), four Ewing sarcoma cell lines were evaluated (TC32, TC71, RDES, EW8). Compounds, in a 12-point titration series, were incubated with cells for 48 hours and the read out was cell viability (CellTiter-Glo from Promega). These initial experiments were used to select appropriate concentrations of each single agent for subsequent two-drug matrix combinations such that the concentrations in the matrices would span both activity and non-activity.
Cells, in the log phase of growth, were seeded in 5 uL of RPMI plus 5% FBS, […] L-glutamine, 100 U/ml penicillin and 100 ug/ml streptomycin into 1536-well solid-bottom white tissue culture treated Greiner Bio One Plates (789173-F) using a MultiDrop Combi (Thermofisher Scientific) dispenser and a small sterile cassette. One column was media alone to be used as a :"no cells" control. The plates were then covered with sterilized stainless steel gasketed lids from Kalypsys. After allowing cells to attach for 4 hours, 23 nL of test compound or control (negative control DMSO and positive control 9.2 uM Bortezomib-final) were added from a 1536-well polypropylene compound source plate to each well using a 1536 head pin tool from Kalypsys. Cells were then incubated for 48 hours at 37C, 95% relative humidity and 5% CO2. After 48 hours, plates were removed from the incubator and 3 uL of CellTiter-Glo (Promega) was added using an Aurora Flying Reagent Dispenser Bioraptor. Plates were incubated at room temperature for 10 minutes prior to reading the luminescence on the Viewlux (PerkinElmer). The relative luciferase units are used to calculate the percent activity using the activity of DMSO in the cells and no cells columns for normalization of no inhibition and full inhibition respectively.
Potency means the concentration at half of the fitted maximal effect.

| SMILES | Potency | viability (percent of control) [%] |
| --- | --- | --- |
| C[C@@H]1O[C@@H](O[C@H]2C[C@@H](O)[C@]3(CO)[C@H]4[C@H](O)C[C@]5(C)[C@@H](C6=CC(=O)OC6)CC[C@]5(O)[C@@H]4CC[C@]3(O)C2)[C@H](O)[C@H](O)[C@H]1O | 0.0833 µM (active) |  |
| CN(C)CCc1ccc(O)cc1 |  | 103 |
| CCCC(C)(COC(N)=O)COC(=O)NC(C)C (stereo not drawn) |  | 126 |
| COC[C@@H](NC(C)=O)C(=O)NCc1ccccc1 |  | 108 |
| C[C@@H]1[C@@H](CC(C[C@H]2O[C@@H]3O[C@]4(C)CC[C@@H]5[C@H](C)CC[C@@H]([C@H]2C)[C@@]35OO4)C[S+](=O)([O-])c2ccc(COC(=O)N(C)C)cc2)O[C@@H]2O[C@]3(C)CC[C@H]4[C@H](C)CC[C@@H]1[C@@]24OO3 (stereo partly drawn) | 0.418 µM (active) |  |
| C=C(C)[C@H]1Cc2c(ccc3c2O[C@@H]2COc4cc(OC)c(OC)cc4[C@@H]2C3=O)O1 | 2.09 µM (active) |  |
| C#CCN(C)[C@H](C)Cc1ccccc1 |  | 105 |
| CNCC(O)c1ccc(O)cc1 (stereo not drawn) |  | 109 |
| CC1=C2C[C@@H]3[C@@H](CC=C4C[C@@H](O)CC[C@@]43C)[C@@H]2CC[C@]12O[C@H]1C[C@H](C)CN[C@H]1[C@H]2C |  | 111 |
| C[C@@H]1[C@@H](C(=O)C[C@H]2O[C@@H]3O[C@]4(C)CC[C@@H]5[C@H](C)CC[C@@H]([C@H]2C)[C@@]35OO4)O[C@@H]2O[C@]3(C)CC[C@H]4[C@H](C)CC[C@@H]1[C@@]24OO3 | 3.72 µM (active) |  |
| CN(C)CCN(C)CCc1ccc(Cl)c(Cl)c1 |  | 109 |
| Cc1cccc(C)c1NC(=O)CN1CCCC1=O |  | 119 |
| COc1ccc(C(=O)c2c(C)n(CCN3CCOCC3)c3ccccc23)cc1 |  | 94.1 |
| O=c1[nH]c2ccccc2n1CCCN1CCC(n2c(=O)[nH]c3cc(Cl)ccc32)CC1 |  | 122 |
| Cc1sc2c(c1C)C(c1ccc(Cl)cc1)=N[C@@H](CC(=O)OC(C)(C)C)c1nnc(C)n1-2 | 1.48 µM (active) |  |
| COc1ccc2c(c1OC)CN1CCc3cc4c(cc3C1C2)OCO4 (stereo not drawn) | 14.8 µM (active) |  |
| CC(O)(CS(=O)(=O)c1ccc(F)cc1)C(=O)Nc1ccc(C#N)c(C(F)(F)F)c1 (stereo not drawn) | 0.59 µM (active) |  |
| O=C1CC[C@@]2(O)[C@H]3Cc4ccc(O)c5c4[C@@]2(CCN3CC2CC2)[C@H]1O5 |  | 122 |
| N[C@@H](Cc1ccc(N(CCCl)CCCl)cc1)C(=O)O | 5.26 µM (active) |  |
| O=C(O)C(=O)c1cn(Cc2ccccc2)c2ccc(-c3ccc(OC(F)(F)F)cc3)cc12 |  | 99.3 |
| Cn1c(CCCC(=O)O)nc2cc(N(CCCl)CCCl)ccc21 | 26.4 µM (active) |  |
| CNC(=O)N1N=C(c2ccc(N)cc2)c2cc3c(cc2CC1C)OCO3 (stereo not drawn) | 9.35 µM (active) |  |
| CNC(=O)c1ccc(N2C(=S)N(c3ccc(C#N)c(C(F)(F)F)c3)C(=O)C23CCC3)cc1F | 20.9 µM (active) |  |
